The list is not random: actives were taken first. Their share in the collection is about 18%.
Six1-Eya2 inh = Six1/Eya2 interaction inhibition; AlphaScreen GST-Six1/His-Eya2 binding, biochemical; active compounds read low; activity change, % (test concentration not listed); 0.56% of 360,000 active; Q15475+O00167; AID 651725; in the data active means activity change below about -65%; inconclusive means mostly about -30% to -63%
Target sequence (O00167 whole entry, looked up): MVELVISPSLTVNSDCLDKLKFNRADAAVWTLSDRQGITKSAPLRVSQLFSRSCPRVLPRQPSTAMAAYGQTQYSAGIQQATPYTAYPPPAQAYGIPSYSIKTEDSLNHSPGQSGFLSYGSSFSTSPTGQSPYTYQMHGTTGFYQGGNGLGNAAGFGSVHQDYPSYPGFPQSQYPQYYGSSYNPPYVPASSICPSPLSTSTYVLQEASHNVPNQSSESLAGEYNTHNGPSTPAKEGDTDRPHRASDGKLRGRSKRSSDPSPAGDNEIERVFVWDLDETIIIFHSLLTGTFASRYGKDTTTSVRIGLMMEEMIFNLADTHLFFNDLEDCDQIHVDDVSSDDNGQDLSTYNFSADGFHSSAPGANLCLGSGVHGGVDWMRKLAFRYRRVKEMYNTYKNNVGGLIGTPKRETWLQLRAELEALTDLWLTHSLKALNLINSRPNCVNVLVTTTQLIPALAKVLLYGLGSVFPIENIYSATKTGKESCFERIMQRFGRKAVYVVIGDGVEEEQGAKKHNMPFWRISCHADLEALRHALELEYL
Target sequence (Q15475 whole entry, looked up): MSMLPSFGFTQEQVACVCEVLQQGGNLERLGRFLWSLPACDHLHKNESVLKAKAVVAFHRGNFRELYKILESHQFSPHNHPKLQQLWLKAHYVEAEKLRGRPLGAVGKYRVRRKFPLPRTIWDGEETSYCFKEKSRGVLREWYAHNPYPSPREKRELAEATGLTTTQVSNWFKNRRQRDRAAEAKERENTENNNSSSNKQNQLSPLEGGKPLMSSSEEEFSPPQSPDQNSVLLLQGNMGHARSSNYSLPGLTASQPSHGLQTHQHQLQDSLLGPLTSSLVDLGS
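Homogeneous AlphaScreen proximity assay pairing GST-Six1 with His-tagged Eya2 (added as 5X mix: 250 nM and 500 nM) in 50 mM Tris pH 8.0, 300 mM NaCl, 1 mM TCEP. Glutathione donor and nickel acceptor beads; 1 h, 37 °C, dark.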
IL-1B inflam inh = inhibitors of inflammasome signaling (IL-1 beta secretion); THP-1 LPS/ATP IL-1B secretion, AlphaLISA, 16 h; active compounds read low; activity change, % at 57.5 µM; 4.7% of 360,000 active; in the data active means activity change below about -50%; inconclusive means mostly about -30% to -49%
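Secreted IL-1B measured by AlphaLISA bead assay after 16 h compound exposure of THP-1 cells; compounds (final up to 57.5 uM) added 1 h before LPS (250 ng/mL) and ATP (1.25 mM) stimulation; lower signal means less secretion.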
TDP1 block = inhibitors of human tyrosyl-DNA phosphodiesterase TDP1 | Q9NUW8 | recombinant TDP1, AlphaScreen DNA substrate cleavage | Potency, µM (series often up to 130 µM), usual class: inhibitors | 0.28% of 350,000 active; further: nearly all actives have a fitted effect of over 40% in size
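E. coli-derived human Tdp1, 1 nM final. Cpd preinc 15 min RT; substrate 15 nM final, 5 min RT; AS bead mix 10 ug/ml final, 10 min RT. Signal loss = tyrosine-FITC cleavage. No-enzyme wells = max signal.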
DT40 TDP1 CPT = growth inhibition of DT40 Tdp1-/-;hTDP1 cells with camptothecin (screen for TDP1 inhibitors); 12% of 420,000 active; AID 686979; chicken DT40 Tdp1-/-;hTDP1 cells + 20 nM CPT, ATP luminescence, 48 h; Potency, µM (titrated, usually from 46.2 µM), hits mostly inhibitors; further: nearly all actives have a fitted effect of over 55% in size
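Cell growth measured by CellTiter-Glo luminescence after a minimum 48 h, 37 C compound exposure with 20 nM CPT in Tdp1-knockout DT40 cells stably expressing hTDP1, seeded 400/well; qHTS titration format.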
TDP1 cell noCPT = qHTS for Inhibitors of human tyrosyl-DNA phosphodiesterase 1 (TDP1): qHTS in cells in absence of CPT. DT40 Tdp1-/- hTDP1 cells, no CPT, ATP luminescence, 48 h. AID 686978, 2013. Potency, µM (top dose mostly 46.2 µM), hits mostly inhibitors. 15% of 420,000 active; further: nearly all actives have a fitted effect of over 55% in size
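A cellular qHTS used chicken DT40 cells lacking endogenous Tdp1 but carrying stably transfected human TDP1. Compounds were applied without camptothecin, and cell growth kinetics were judged by ATP-dependent luminescence after ≥48 hr.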
CtBP-E1A inh = inhibitors of CtBP/E1A interaction; activity change, % (concentration not given with the values); AlphaScreen GST-E1A/His-CtBP binding, 1536-well; active compounds read low; AID 651724; 0.49% of 340,000 active; in the data active means activity change below about -65%; inconclusive means mostly about -30% to -63%
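In 5 uL wells, 23 nL compound meets equimolar GST-E1A and His-CtBP (5X stock 125 nM each) for 2 h, 37 °C. Beads (5X, 50 ug/mL) then 1 h, 37 °C, dark.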
Large screens that a line does not name were inactive; ! = not confirmed by another sample. Unless noted, the call rests on the fitted dose curve; in most records, active means well fitted curve in the direction sought with a large enough effect; inconclusive means small, poorly fitted or top-dose-only effect, or another doubt; inactive means no such curve, though single readings can be large; an effect the other way counts as inactive or inconclusive.

COc1ccc(CNCC(=O)N2CCC3(CC2)OCCO3)cc1	none
O=C1NC(=O)C(=Cc2ccccc2OCCOc2ccc([N+](=O)[O-])cc2)C(=O)N1	IL-1B inflam inh inconclusive, DT40 TDP1 CPT inconclusive, TDP1 cell noCPT inconclusive
CN(Cc1ccccc1)C(=O)c1cccc(NC(=O)Cc2ccc([N+](=O)[O-])cc2)c1	IL-1B inflam inh inconclusive, DT40 TDP1 CPT 23µM, TDP1 cell noCPT 15µM
COC(=O)C1=C(c2ccc(Cl)c(C(F)(F)F)c2)C[C@@H]2CC[C@H]1N2C(=O)NCCOc1ccccc1Cl	IL-1B inflam inh -82, DT40 TDP1 CPT inconclusive, TDP1 cell noCPT inconclusive (no result: CtBP-E1A inh)
COc1ccc(-c2nc3ccccc3c(=O)o2)cc1	none
Cc1cc(NC(=O)CCl)on1	IL-1B inflam inh -106, DT40 TDP1 CPT inconclusive, TDP1 cell noCPT 9.2µM
CNC(=O)Oc1cccc2c1OC(C)(C)C2	none (no result: Six1-Eya2 inh, IL-1B inflam inh, CtBP-E1A inh)
CC(C)c1ccc(N2C(=O)NC(=O)/C(=C\C=C\c3ccco3)C2=O)cc1	IL-1B inflam inh -100, DT40 TDP1 CPT inconclusive, TDP1 cell noCPT inconclusive
Cc1c(C=O)c2ccccc2n1Cc1ccc([N+](=O)[O-])cc1	DT40 TDP1 CPT inconclusive
Cc1ccc(-c2nc(S(=O)(=O)c3ccccc3)c(SCC(=O)NC3CCCCC3)o2)cc1	DT40 TDP1 CPT 13µM, TDP1 cell noCPT inconclusive (no result: Six1-Eya2 inh, IL-1B inflam inh, CtBP-E1A inh)
CCCCC[C@@H]1CCCCC[C@H](O)C[C@@H](O)[C@@H](O)/C=C/C(=O)O1	IL-1B inflam inh inconclusive, DT40 TDP1 CPT inconclusive, TDP1 cell noCPT inconclusive (no result: TDP1 block)
O=P(OC1CCCCC1)(OC1CCCCC1)C(O)c1ccc(Cl)cc1Cl (centres undefined)	IL-1B inflam inh inconclusive, DT40 TDP1 CPT 16.4µM, TDP1 cell noCPT 20.6µM
N#Cc1cc2c(nc1SCC(=O)Nc1cc(Cl)ccc1Cl)C1CCN2CC1	DT40 TDP1 CPT 18µM, TDP1 cell noCPT inconclusive
COc1ccc(-n2nnnc2C(c2ccnc3ccccc23)N2CCC3(CC2)C(=O)NCN3c2ccccc2)cc1 (centres undefined)	DT40 TDP1 CPT inconclusive, TDP1 cell noCPT 23µM (no result: TDP1 block)
CCN(CC)P(c1n(C)cc[n+]1C)N(CC)CC	DT40 TDP1 CPT inconclusive, TDP1 cell noCPT 23.1µM (no result: CtBP-E1A inh)
CCCCn1c(O)c(C(CC)=NCc2cc(OC)cc(OC)c2)c(=O)[nH]c1=O	DT40 TDP1 CPT inconclusive, TDP1 cell noCPT 23µM
CCC(=Nc1ccc2c(c1)CCC2)c1c(O)n(C2CCCCC2)c(=O)[nH]c1=O	DT40 TDP1 CPT 29µM, TDP1 cell noCPT 18µM
N#CCCn1cc(C(=O)Nc2ccccc2Br)c(-c2ccc3c(c2)OCCO3)n1	TDP1 cell noCPT inconclusive
CN1CC(Br)C(=O)NC1=O (centres undefined)	none (no result: TDP1 block)
CCCCn1c(O)c(C(C)=NC(C)c2ccccc2)c(=O)[nH]c1=O (centres undefined)	DT40 TDP1 CPT inconclusive, TDP1 cell noCPT inconclusive
O=C(/C=C/c1ccccc1)c1c(O)n(CCc2ccccc2)c(=O)[nH]c1=O	DT40 TDP1 CPT 5.2µM, TDP1 cell noCPT 2.6µM
CC(=O)c1cn(CC(=O)NCCc2c[nH]c3ccccc23)c2ccccc12	DT40 TDP1 CPT 16µM, TDP1 cell noCPT 23µM (no result: TDP1 block, CtBP-E1A inh)
COc1ccc(-n2nnnc2C(c2ccccc2OC(F)(F)F)N2CCC3(CC2)C(=O)NCN3c2ccccc2)cc1 (centres undefined)	DT40 TDP1 CPT 18µM, TDP1 cell noCPT 23µM (no result: TDP1 block)
Cc1ccc(-n2c(O)c(C=Nc3ccc(S(N)(=O)=O)cc3)c(=O)[nH]c2=O)cc1	none
N#Cc1ccc(NC(=O)CN2C(=O)NC3(CCCC3)C2=O)cc1Cl	TDP1 cell noCPT inconclusive
CCOc1cc(/C=C2/C(=O)NC(=O)N(c3ccc(CC)cc3)C2=O)ccc1OC(=O)c1cccs1	TDP1 cell noCPT 29.1µM
Clc1ccc(C2=CCC[C@H]3CC[C@@H]2N3)cn1	none (no result: Six1-Eya2 inh, IL-1B inflam inh, CtBP-E1A inh)
NCC1(CC(=O)O)CCCCC1	none (no result: Six1-Eya2 inh, IL-1B inflam inh, CtBP-E1A inh)
COC(=O)C1=C(c2c(C)noc2C)C[C@@H]2CC[C@H]1N2C(=O)NCc1ccco1	none
COc1c(C)cc(C(=O)C2CCCN(Cc3cccc(C)n3)C2)cc1C (centres undefined)	DT40 TDP1 CPT inconclusive, TDP1 cell noCPT 21µM (no result: CtBP-E1A inh)
C[C@]12C=CC(=O)C=C1CCC1C2=CC[C@]2(C)[C@@H](C(=O)CN3CCN(c4cc(N5CCCC5)nc(N5CCCC5)n4)CC3)CC[C@@H]12 (some centres undefined)	none (no result: Six1-Eya2 inh, IL-1B inflam inh, DT40 TDP1 CPT, TDP1 cell noCPT, CtBP-E1A inh)
CC(C)c1ccc(N2C(=O)NC(=O)/C(=C\c3cnc(-c4ccccc4)nc3)C2=O)cc1	DT40 TDP1 CPT inconclusive, TDP1 cell noCPT inconclusive
Fc1cccc(CN2CCN(c3ccc(Cl)cc3)CC2)c1	DT40 TDP1 CPT inconclusive, TDP1 cell noCPT inconclusive (no result: TDP1 block, CtBP-E1A inh)
Cc1ccc(-c2noc(=O)n2CC(=O)Nc2ccc(S(=O)(=O)NC3CC3)cc2)cc1	DT40 TDP1 CPT inconclusive, TDP1 cell noCPT inconclusive
O=C(COc1ccccc1/C=C1/NC(=O)NC1=O)Nc1ccccc1	DT40 TDP1 CPT 21µM, TDP1 cell noCPT inconclusive
CNC[C@H](O)c1ccc(O)cc1	none (no result: Six1-Eya2 inh, IL-1B inflam inh, DT40 TDP1 CPT, TDP1 cell noCPT, CtBP-E1A inh)
